Records with an inconclusive call do not appear. The source made the active and inactive calls. The call rests on the fitted dose curve; in most records, active means well fitted cell-killing curve with a large enough effect; inconclusive means small, poorly fitted or top-dose-only effect, or effect the other way; inactive means no such curve, though single readings can be large or run the other way.
On the % scale 0 is the no-effect control and ±100 the full control effect; potency means the concentration at half of the fitted maximal effect.

For the experiment, the system named is Hek293T. The experiment can be described thus: Confirmatory qHTS for gynecologic anti-cancer compounds from libraries of approved drugs and bioactive compounds. Further: nearly all actives have a fitted effect of over 55% in size. The note with it: gynecologic cancer cell panel viability, ATPlite luminescence, 48 h; series mostly up to 57.6 µM; activity change, negative = viability loss: at the top concentration. In short, it runs like this: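 Seeding 1,000 cells per well preceded overnight (16 h) attachment, after which 48 h drug treatment across 57.5 uM–0.977 nM (11 points) was applied. Remaining cellular ATP, detected by ATPlite luminescence, defined IC50.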
(In qHTS, concentration-response curves come from the screen itself.)
In the case of `C[C@H]1CCC/C=C/C2C[C@H](O)C[C@H]2[C@H](O)/C=C/C(=O)O1` (stereo partly drawn), the Potency was 1.09 µM (active).

For `C=C(C)[C@H]1Cc2c(ccc3c2O[C@@H]2COc4cc(OC)c(OC)cc4[C@@H]2C3=O)O1`, the Potency was 0.432 µM (active).

Take `CCNC(=O)C[C@@H]1N=C(c2ccc(Cl)cc2)c2cc(OC)ccc2-n2c(C)nnc21`: the “activity change, negative = viability loss” value was 21.5% (inactive).

The record behind these values is PubChem BioAssay AID1345085 (National Center for Advancing Translational Sciences (NCATS), 2018).
